Inconclusive results are not listed. The source made the active and inactive calls. Calls follow the shape of the dose curve; as a rule, active = well fitted cell-killing curve with a large enough effect in the repeat runs; inconclusive = weak or mixed curves, or effect the other way; inactive = flat fitted curve, though single readings scatter.
Assay: cAMP Responsive Elements (CRE) small molecule antagonists, cell-based qHTS assay: qHTS cell viability counter screen (AID 2060913); also: nearly all actives have a fitted effect of over 40% in size
Settings: CRE-bla HEK293T viability, CellTiter-Glo luminescence, 5 h; series mostly up to 92.4 µM; viability change, negative = cytotoxic: at the top concentration
In short: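 HEK293T CRE-bla, 2,000 cells/well, 18 h preincubation; cpd in DMSO + NKH477 0.25 uM final, 3 h 37 C/5% CO2; LiveBLAzer 2 h RT, then CellTiter-Glo 30 min RT, luminescence.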
% is scaled to controls: 0 for no effect and ±100 for the full control effect; potency is read from the fitted curve at half-maximal effect.

Q: Which “viability change, negative = cytotoxic” value does the source give for S=c1[nH][nH]c(=S)s1 here?
A: The value was 0.22% (inactive).

Q: With CC1CCCC1 as the compound, how does the “viability change, negative = cytotoxic” value read?
A: Its value is -3.26% (inactive).

Q: Which “viability change, negative = cytotoxic” value does the source give for O=C(O)c1ccc2cc(O)ccc2c1 here?
A: Its value is 0.0439% (inactive).

Q: For C=CC(=O)OCC1CC2CC1C1CCC(COC(=O)C=C)C21 (stereo not given), which “viability change, negative = cytotoxic” value is on record?
A: The value was 14.4% (inactive).

Q: Which “viability change, negative = cytotoxic” value does the source give for COc1ccc(OC)c(Cl)c1 here?
A: The value was 0.0713% (inactive).

Q: For CCC(=O)OCCc1ccccc1, which “viability change, negative = cytotoxic” value is on record?
A: The value was -6.32% (inactive).

Q: For O=C(O)CN(CCOCCOCCN(CC(=O)O)CC(=O)O)CC(=O)O, which viability change, negative = cytotoxic is on record?
A: The viability change, negative = cytotoxic was -0.164% [at 0.349 µM] (inactive).

Q: With CCC(C)(C)c1ccc(CC(C)CN2C[C@@H](C)O[C@@H](C)C2)cc1 (stereo not given in full) as the compound, how does the “viability change, negative = cytotoxic” value read?
A: The value was 1.32% [at 42.5 µM] (inactive).

Q: For CC(C)c1cccc(C(C)C)c1NC(=O)NS(=O)(=O)c1cc(C(C)(C)O)co1, which “viability change, negative = cytotoxic” value is on record?
A: The value was 1.55% (inactive).

Q: Which Potency does the source give for COC(=O)Nc1nc2ccc(Sc3ccccc3)cc2[nH]1 here?
A: Its Potency is “inactive”.

Q: For CCN(CC#N)c1cccc(C)c1, which “viability change, negative = cytotoxic” value is on record?
A: The value was -0.294% (inactive).

Q: With COc1cc(-c2ccc(=O)[nH]n2)ccc1OC(F)F as the compound, how does the “viability change, negative = cytotoxic” value read?
A: Its value is -5.74% [at 42.5 µM] (inactive).

Q: For CCCCCCCCCCCCN1CCCC1=O, which “viability change, negative = cytotoxic” value is on record?
A: Its value is 0.273% (inactive).

Q: With O=C(NCN1CCOCC1)c1cnccn1 as the compound, how does the “viability change, negative = cytotoxic” value read?
A: The value was 0.0803% [at 42.5 µM] (inactive).

Q: With CCN1C=CN(C)C1C (stereo not given) as the compound, how does the “viability change, negative = cytotoxic” value read?
A: Its value is 5.18% (inactive).

Q: Which “viability change, negative = cytotoxic” value does the source give for CC(C)(C)OC(=O)c1ccccc1C(=O)O here?
A: The value was 9.47% (inactive).

Q: For CCCCNC(=S)NCCCC, which “viability change, negative = cytotoxic” value is on record?
A: The value was 1.39% (inactive).

Q: For COC(=O)Nc1nc2ccc(C(=O)c3ccccc3)cc2[nH]1, which “viability change, negative = cytotoxic” value is on record?
A: The value was -2.16% [at 42.5 µM] (inactive).

Q: Which “viability change, negative = cytotoxic” value does the source give for CCC(C)c1nccnc1OC (stereo not given) here?
A: Its value is 10% (inactive).

Q: With C=C(C)C(=O)OCCC(F)(F)C(F)(F)C(F)(F)C(F)(F)C(F)(F)C(F)(F)F as the compound, how does the “viability change, negative = cytotoxic” value read?
A: The value was 4.25% (inactive).

Q: For CCOc1cc(N)c(Cl)cc1C(=O)NCC1CN(Cc2ccc(F)cc2)CCO1 (stereo not given), which “viability change, negative = cytotoxic” value is on record?
A: Its value is -0.53% [at 42.5 µM] (inactive).

Q: For [Cl][Au]([Cl])[Cl], which “viability change, negative = cytotoxic” value is on record?
A: The value was -23.1% (inactive).

Q: Which “viability change, negative = cytotoxic” value does the source give for CNC(=O)c1cnn(-c2nc(N)c3ncn([C@@H]4O[C@H](CO)[C@@H](O)[C@H]4O)c3n2)c1 here?
A: The value was 0.507% [at 42.5 µM] (inactive).

Q: For COc1ccc(COC(C)=O)cc1, which Potency is on record?
A: Its Potency is “inactive”.

Q: With CCCCOCCOCCOC(=O)CCCCC(=O)OCCOCCOCCCC as the compound, how does the Potency read?
A: Its Potency is “inactive”.

Q: Which “viability change, negative = cytotoxic” value does the source give for CCCC(=O)OCc1ccccc1 here?
A: The value was 7.64% (inactive).

Q: Which “viability change, negative = cytotoxic” value does the source give for CC(O)CN (stereo not given) here?
A: The value was 1.42% (inactive).

Q: For CC(C)c1cccc(C(C)C)c1N, which “viability change, negative = cytotoxic” value is on record?
A: Its value is -1% (inactive).

Q: With O=C(c1ccccc1)c1cc(Cl)ccc1O as the compound, how does the “viability change, negative = cytotoxic” value read?
A: Its value is -19.6% (inactive).

Q: With CCCCC(CC)COC(=O)c1ccccc1C(=O)O (stereo not given) as the compound, how does the “viability change, negative = cytotoxic” value read?
A: Its value is 3.97% (inactive).

Q: Which “viability change, negative = cytotoxic” value does the source give for C=C(C)C(=O)OCCOCC here?
A: The value was -0.872% (inactive).

Q: With N#C/C(=C1/SC[C@@H](c2ccc(Cl)cc2Cl)S1)n1ccnc1 as the compound, how does the “viability change, negative = cytotoxic” value read?
A: The value was -13% [at 42.5 µM] (inactive).

Q: For Nc1ccc(C(=O)Oc2ccccc2)c(O)c1, which “viability change, negative = cytotoxic” value is on record?
A: The value was -4.47% [at 42.5 µM] (inactive).

Q: Which “viability change, negative = cytotoxic” value does the source give for CCOC(/C=C(\C)CCC=C(C)C)OCC here?
A: Its value is 20.1% (inactive).

Q: Which “viability change, negative = cytotoxic” value does the source give for CC(C(=O)O)c1cccc(Oc2ccccc2)c1 (stereo not given) here?
A: Its value is 3.59% [at 42.5 µM] (inactive).

Q: With O=C(O)c1cccnc1C(=O)O as the compound, how does the “viability change, negative = cytotoxic” value read?
A: Its value is -1.42% (inactive).

Q: Which Potency does the source give for C[C@H]1O[C@@H](O[C@H]2[C@@H](O)C[C@H](O[C@H]3[C@@H](O)C[C@H](O[C@H]4CC[C@@]5(C)[C@H](CC[C@@H]6[C@@H]5C[C@@H](O)[C@]5(C)[C@@H](C7=CC(=O)OC7)CC[C@]65O)C4)O[C@@H]3C)O[C@@H]2C)C[C@H](O)[C@@H]1O here?
A: Its Potency is 63.2 nM (active).

Q: With O=[N+]([O-])c1ccc(/C=N\O)o1 as the compound, how does the “viability change, negative = cytotoxic” value read?
A: The value was 6.89% [at 42.5 µM] (inactive).

Q: Which Potency does the source give for C=C(CC)C(=O)c1ccc(OCC(=O)O)c(Cl)c1Cl here?
A: Its Potency is “inactive”.

Q: For C[C@@H]1C[C@H]2[C@@H]3CCC4=CC(=O)C=C[C@]4(C)[C@@]3(F)[C@@H](O)C[C@]2(C)[C@H]1C(=O)CO, which “viability change, negative = cytotoxic” value is on record?
A: The value was -5.67% [at 42.5 µM] (inactive).

— PubChem BioAssay (Tox21)
